Laboratory results reported in the supplement of paper PMC10981050.
Where “and” joins values, the source holds several entries; their conditions need not be identical. Equal entries are not always repeated. Structures can show the parent of a compound that is named as a salt.

Assays:
Experiment in all cases: cell viability relative to vehicle control; higher = less cytotoxic
Conditions in all cases: 10 µM
K562 = tested on: K562
Outline: (§1)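 Each screen used CRISPR-edited mutant and wild-type clones from four leukaemia lines. Compounds were acoustically dispensed at a single 10 µM dose, and CellTiter-Glo luminescence was read after 48 h with the supernatant first removed. Viability was analysed in Genedata Screener and given as percent of the on-plate vehicle control.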

MARIMO = tested on: MARIMO
Outline: as §1

MOLM14 = tested on: MOLM14
Outline: as §1

OCI-AML2 = tested on: OCI-AML2
Outline: as §1

SMILES	cell viability (K562; SRSF2 genotype: SRSF2 P95H/wt)	cell viability (K562; SRSF2 genotype: SRSF2 wt/wt) [%]	cell viability (MARIMO; SRSF2 genotype: SRSF2 P95H/wt) [%]	cell viability (MARIMO; SRSF2 genotype: SRSF2 wt/wt) [%]	cell viability (MOLM14; SRSF2 genotype: SRSF2 P95H/wt) [%]	cell viability (MOLM14; SRSF2 genotype: SRSF2 wt/wt) [%]	cell viability (OCI-AML2; SRSF2 genotype: P95H/wt) [%]	cell viability (OCI-AML2; SRSF2 genotype: wt/wt) [%]
CN(C)C(=O)/C(C#N)=C/c1ccc(-c2nc3cnc4[nH]ccc4c3n2C2CCCCC2)o1	99.3% and 98.8%	98.6	80.9	89.3	49.5	71	71.5	71.5
C/C(=C\C(=O)OCCCCCCCCC(=O)O)C[C@@H]1OC[C@H](C[C@@H]2O[C@H]2[C@@H](C)[C@H](C)O)[C@@H](O)[C@H]1O [Mupirocin]	98.8% and 99.8%	101	103	103	97.7	103	100	92
CC(CN(C)C)Oc1nc(Nc2cc3cccc(Cl)c3cn2)cnc1C#N (stereo unspecified)	50.7% and 62.5%	44.9	62.2	56.3	15.7	8.7	17	18.5
CC[C@]1(O)C[C@H]2CN(CCc3c([nH]c4ccccc34)[C@@](C(=O)OC)(c3cc4c(cc3OC)N(C=O)[C@H]3[C@@](O)(C(=O)OC)[C@H](OC(C)=O)[C@]5(CC)C=CCN6CC[C@]43[C@@H]65)C2)C1 [Vincristine Sulfate]	13.6% and 37%	35.8	6.92	9.68	0.94	1.22	5.06	9.32
CCOC(=O)c1ccc(NC(=O)O[C@H]2[C@H](OC(=O)Nc3ccc4c(c3)OCO4)[C@@H](OC(=O)Nc3ccc4c(c3)OCO4)[C@@H](OC)O[C@@H]2CO)cc1	89.5% and 99.2%	93.3	103	106	100	101	99.3	103
CCNC(=O)c1[nH]nc(-c2cc(Cl)c(O)cc2O)c1-c1ccc(OC)cc1	19.1% and 31.3%	23.6	33.6	28.2	2.11	1.17	12.6	19.3
CC(C)c1noc(N2CCC(COc3ccc(-c4ccc(S(C)(=O)=O)cc4)nc3)CC2)n1	59.8% and 77.2%	70.5	70	34.1	90.4	95.7	28.4	36.8
O=C(O)c1ccc(N2C(=O)C(=Cc3ccc(-c4ccc([N+](=O)[O-])cc4)o3)C=C2c2ccccc2)cc1	86.8% and 85.4%	84.5	104	108	82.2	94	97.9	98.2
CCCCc1nc2cc(/C=C/C(=O)NO)ccc2n1CCN(CC)CC [SB939 (Pracinostat)]	1.57% and 13.7%	4.32	9.81	13.9	1.19	0.63	4.26	6.25
COc1cc2c(Nc3ccc(NC(=O)c4ccccc4)cc3)ncnc2cc1OCCCN1CCOCC1	67.2% and 92%	79.4	62.5	72	17.9	10.3	16.4	22.1
Cn1cnc2c(F)c(Nc3ccc(Br)cc3Cl)c(C(=O)NOCCO)cc21 [AZD6244 (Selumetinib)]	79% and 92.2%	75.3	37.5	36.3	44.6	31.3	39.6	43.6
O=C(C=CC=Cc1ccccc1)CCc1ccccc1 [Alnustone]	105% and 100%	91.8	92	87.5	88.1	87.4	76.6	95.6
O=C1[C@H]2CCCC[C@H]2C(=O)N1CCCCN1CCN(c2nsc3ccccc23)CC1 [Perospirone hydrochloride]	70.2% and 74%	73.6	71.2	82.3	78.7	82.5	73.7	75.8
Cn1nnnc1SCC1=C(C(=O)O)N2C(=O)[C@@H](NC(=O)[C@H](OC=O)c3ccccc3)[C@H]2SC1 [S3638 Cefamandole (nafate).cdx]	103% and 97.5%	102	97.5	103	99.4	104	97.7	97.6
Oc1ccc(-c2nc(-c3ccc(F)cc3)c(-c3ccncc3)[nH]2)cc1	89.5% and 96.2%	93.5	101	113	97.9	97.3	99.7	106
CCCc1nc2c(C)cc(-c3nc4ccccc4n3C)cc2n1Cc1ccc(-c2ccccc2C(=O)O)cc1 [Telmisartan (Micardis)]	103% and 107%	99.5	112	117	110	103	108	128
Nc1ncnc2c1ncn2C(C=O)OC(C=O)CO (stereo unspecified) [Adenosine Dialdehyde (ADOX)]	67.4% and 74.4%	69.3	60.7	59.4	25.3	14.5	40.4	42.5
